According to the supplement of paper PMC10849652:
The full data set covers some 8,800 targets. This sample favours those with a hit. About 0.5% of all pairs of compound and target were hits.

Each target was assayed with CCCS(=O)(=O)Nc1ccc(F)c(C(=O)c2c[nH]c3ncc(Cl)cc23)c1F (assay: log2 fold change, soluble protein after heating vs DMSO (PISA); higher = thermal stabilisation; K562 lysate, 10 uM; active = over 0.2 and 3.5 SD of the protein, either way, in both replicates (recomputed)).
Outline: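 Soluble protein was defined as the supernatant remaining after 21,000xg for 90 min, following pooling of heated aliquots and adjustment to 0.5% NP-40 at 4°C. Before that, crude K562 extract at 1 mg/mL protein in PBS pH 7.4 with 1 mM MgCl2 was treated with 10 μM compound for 30 min and heated for 3 min across 48°C-58°C. Quantification used TMTpro 16plex LC-MS/MS with channel sums equalised, and values are log-two fold changes in thermal stability relative to solvent controls from duplicates.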

Sequence of UniProt P15104 (P15104 whole entry, looked up): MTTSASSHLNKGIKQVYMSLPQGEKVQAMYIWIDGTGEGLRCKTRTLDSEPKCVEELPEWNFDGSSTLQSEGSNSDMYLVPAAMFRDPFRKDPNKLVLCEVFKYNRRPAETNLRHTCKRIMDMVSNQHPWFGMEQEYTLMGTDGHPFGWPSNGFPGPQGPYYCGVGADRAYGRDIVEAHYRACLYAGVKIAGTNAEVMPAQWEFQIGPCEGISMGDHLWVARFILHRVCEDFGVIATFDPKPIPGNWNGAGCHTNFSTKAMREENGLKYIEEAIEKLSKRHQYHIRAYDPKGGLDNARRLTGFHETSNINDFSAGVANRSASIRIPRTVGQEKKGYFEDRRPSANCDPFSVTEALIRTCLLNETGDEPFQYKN
Sequence of UniProt P49448 (P49448 whole entry, looked up): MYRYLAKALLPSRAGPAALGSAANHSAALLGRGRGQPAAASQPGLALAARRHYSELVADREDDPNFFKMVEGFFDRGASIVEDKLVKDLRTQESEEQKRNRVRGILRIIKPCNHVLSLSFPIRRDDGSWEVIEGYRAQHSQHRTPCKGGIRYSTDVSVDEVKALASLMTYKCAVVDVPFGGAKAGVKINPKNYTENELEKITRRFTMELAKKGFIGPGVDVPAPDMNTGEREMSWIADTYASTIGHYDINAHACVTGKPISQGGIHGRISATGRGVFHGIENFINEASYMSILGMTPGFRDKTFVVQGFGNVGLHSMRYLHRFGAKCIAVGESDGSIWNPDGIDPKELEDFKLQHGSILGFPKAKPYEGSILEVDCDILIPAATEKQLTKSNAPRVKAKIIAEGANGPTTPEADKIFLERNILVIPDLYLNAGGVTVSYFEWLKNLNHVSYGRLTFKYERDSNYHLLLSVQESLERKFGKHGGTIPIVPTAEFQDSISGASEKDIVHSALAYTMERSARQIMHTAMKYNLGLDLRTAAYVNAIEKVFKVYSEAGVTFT
Sequence of UniProt Q14527 (Q14527 whole entry, looked up): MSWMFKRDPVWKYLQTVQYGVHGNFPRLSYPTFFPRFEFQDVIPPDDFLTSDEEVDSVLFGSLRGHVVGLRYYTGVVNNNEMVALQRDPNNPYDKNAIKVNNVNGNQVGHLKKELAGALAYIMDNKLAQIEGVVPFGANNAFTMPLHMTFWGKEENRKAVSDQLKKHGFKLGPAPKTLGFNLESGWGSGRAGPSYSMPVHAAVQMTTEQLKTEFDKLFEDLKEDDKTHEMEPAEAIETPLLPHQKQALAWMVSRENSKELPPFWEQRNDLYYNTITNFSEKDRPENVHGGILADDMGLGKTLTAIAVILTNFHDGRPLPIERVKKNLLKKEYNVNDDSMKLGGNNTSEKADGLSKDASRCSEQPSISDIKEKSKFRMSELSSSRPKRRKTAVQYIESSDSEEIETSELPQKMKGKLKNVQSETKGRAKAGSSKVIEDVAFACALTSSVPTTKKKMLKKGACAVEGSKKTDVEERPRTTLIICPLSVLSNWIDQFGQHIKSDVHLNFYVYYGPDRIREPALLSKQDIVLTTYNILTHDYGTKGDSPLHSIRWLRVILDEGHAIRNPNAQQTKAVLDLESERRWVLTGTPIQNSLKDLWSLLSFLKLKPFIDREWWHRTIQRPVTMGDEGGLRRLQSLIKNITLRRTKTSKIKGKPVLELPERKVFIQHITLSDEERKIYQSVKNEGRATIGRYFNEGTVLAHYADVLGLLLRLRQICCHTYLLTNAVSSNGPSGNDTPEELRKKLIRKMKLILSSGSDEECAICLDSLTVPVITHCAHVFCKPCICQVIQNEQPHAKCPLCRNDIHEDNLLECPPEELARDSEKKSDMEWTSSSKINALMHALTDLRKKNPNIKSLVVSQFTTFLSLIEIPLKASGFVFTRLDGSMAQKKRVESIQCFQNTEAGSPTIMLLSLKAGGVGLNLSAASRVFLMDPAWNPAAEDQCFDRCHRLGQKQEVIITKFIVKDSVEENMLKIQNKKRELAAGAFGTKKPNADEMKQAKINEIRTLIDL
Sequence of UniProt P13598 (P13598 whole entry, looked up): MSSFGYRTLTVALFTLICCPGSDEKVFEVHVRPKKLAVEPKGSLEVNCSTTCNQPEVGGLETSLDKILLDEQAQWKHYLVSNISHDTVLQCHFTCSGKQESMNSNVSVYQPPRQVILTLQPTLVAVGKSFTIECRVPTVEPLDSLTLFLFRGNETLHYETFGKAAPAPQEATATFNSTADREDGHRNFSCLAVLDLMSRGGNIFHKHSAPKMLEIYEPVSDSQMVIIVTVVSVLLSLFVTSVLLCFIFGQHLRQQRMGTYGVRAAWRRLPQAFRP
Sequence of UniProt Q9NVR2 (Q9NVR2 whole entry, looked up): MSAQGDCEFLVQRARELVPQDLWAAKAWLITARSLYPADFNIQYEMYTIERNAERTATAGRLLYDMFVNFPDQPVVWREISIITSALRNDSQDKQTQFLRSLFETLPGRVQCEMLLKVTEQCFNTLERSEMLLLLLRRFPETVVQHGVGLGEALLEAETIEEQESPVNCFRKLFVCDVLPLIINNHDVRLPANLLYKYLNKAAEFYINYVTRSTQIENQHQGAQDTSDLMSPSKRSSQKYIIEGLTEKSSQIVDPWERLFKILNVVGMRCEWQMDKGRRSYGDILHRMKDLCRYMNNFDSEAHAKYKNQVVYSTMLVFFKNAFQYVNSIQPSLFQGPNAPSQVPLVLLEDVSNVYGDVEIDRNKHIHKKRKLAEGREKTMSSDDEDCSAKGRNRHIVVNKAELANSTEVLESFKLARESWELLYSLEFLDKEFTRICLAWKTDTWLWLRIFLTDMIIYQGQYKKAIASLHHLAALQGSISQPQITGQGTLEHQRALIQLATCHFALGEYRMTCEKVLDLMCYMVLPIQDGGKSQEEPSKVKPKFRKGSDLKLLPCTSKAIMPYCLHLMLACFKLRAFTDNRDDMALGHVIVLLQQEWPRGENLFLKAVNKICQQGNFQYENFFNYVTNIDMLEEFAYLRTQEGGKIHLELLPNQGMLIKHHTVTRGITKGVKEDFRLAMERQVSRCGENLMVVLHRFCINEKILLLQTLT
Sequence of UniProt Q15046 (Q15046 whole entry, looked up): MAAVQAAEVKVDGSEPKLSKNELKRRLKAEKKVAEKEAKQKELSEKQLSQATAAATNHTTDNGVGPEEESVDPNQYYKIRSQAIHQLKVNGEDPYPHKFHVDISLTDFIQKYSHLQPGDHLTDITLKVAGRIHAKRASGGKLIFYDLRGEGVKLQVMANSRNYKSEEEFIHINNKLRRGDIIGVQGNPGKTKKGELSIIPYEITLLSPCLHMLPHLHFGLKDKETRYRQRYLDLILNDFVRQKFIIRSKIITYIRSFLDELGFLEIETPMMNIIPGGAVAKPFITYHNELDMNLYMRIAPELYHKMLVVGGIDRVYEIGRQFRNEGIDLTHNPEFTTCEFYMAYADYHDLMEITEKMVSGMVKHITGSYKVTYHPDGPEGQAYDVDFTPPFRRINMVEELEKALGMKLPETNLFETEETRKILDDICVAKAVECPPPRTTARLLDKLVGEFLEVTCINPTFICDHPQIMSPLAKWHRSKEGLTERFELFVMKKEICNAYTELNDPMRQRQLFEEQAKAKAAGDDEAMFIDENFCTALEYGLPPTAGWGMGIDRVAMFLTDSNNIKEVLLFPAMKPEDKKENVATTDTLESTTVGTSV
Sequence of UniProt Q14687 (Q14687 whole entry, looked up): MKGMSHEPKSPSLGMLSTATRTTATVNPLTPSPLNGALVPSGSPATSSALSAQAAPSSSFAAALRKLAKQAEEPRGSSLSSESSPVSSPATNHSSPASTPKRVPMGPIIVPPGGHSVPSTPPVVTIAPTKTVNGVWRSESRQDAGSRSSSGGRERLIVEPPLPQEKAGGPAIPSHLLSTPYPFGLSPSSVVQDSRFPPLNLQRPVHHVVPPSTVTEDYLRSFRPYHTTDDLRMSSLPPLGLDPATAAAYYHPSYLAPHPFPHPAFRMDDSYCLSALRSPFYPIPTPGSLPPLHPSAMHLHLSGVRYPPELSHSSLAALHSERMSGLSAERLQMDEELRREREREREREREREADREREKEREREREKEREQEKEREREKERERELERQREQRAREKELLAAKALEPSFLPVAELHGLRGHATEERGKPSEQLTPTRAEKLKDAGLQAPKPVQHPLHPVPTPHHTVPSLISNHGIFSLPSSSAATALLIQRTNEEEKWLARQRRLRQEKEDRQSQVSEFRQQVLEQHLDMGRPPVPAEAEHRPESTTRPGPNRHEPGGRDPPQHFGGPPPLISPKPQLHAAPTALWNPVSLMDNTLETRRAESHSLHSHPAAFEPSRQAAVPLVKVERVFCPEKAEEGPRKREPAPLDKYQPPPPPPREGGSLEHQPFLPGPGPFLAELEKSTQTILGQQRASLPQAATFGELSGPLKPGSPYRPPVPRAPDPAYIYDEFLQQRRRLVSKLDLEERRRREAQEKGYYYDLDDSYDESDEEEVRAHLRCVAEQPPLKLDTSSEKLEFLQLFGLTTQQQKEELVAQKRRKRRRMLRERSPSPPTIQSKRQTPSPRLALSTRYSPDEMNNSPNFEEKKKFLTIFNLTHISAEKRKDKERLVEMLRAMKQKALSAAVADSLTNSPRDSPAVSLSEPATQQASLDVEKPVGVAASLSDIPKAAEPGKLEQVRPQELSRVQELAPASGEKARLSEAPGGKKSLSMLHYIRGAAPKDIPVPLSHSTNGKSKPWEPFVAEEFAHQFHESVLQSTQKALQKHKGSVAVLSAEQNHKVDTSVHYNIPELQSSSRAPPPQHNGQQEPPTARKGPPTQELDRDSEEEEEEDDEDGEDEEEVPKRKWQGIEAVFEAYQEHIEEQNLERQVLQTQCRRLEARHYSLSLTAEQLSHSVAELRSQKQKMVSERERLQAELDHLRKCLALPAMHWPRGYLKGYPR
Sequence of UniProt Q03013 (Q03013 whole entry, looked up): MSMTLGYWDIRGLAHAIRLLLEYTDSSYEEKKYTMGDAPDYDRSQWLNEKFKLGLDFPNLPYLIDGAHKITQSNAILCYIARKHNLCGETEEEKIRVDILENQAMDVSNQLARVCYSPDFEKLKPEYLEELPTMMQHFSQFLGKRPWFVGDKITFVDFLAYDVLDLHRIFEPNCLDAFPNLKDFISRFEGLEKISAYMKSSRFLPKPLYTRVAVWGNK

log2 fold change, inactive:
GLYR1 (UniProt Q49A26) 0.019
HMGCS1 (UniProt Q01581) -0.009
GSTM4 (UniProt Q03013) 0.034
KARS1 (UniProt Q15046) -0.002
GTF2H4 (UniProt Q92759) 0.007
HAUS7 isoform 2 (UniProt Q99871) 0.006
GSE1 (UniProt Q14687) 0.035
INTS10 (UniProt Q9NVR2) -0.183
GMDS (UniProt O60547) 0.012
HDHD5 (UniProt Q9BXW7) 0.043
GLUD2 (UniProt P49448) -0.042
ILKAP (UniProt Q9H0C8) -0.01
HSPA14 (UniProt Q0VDF9) 0.011
GLUL (UniProt P15104) 0.012
GSK3A (UniProt P49840) 0.006
GRK6 isoform 2 (UniProt P43250) 0.046
GRK2 (UniProt P25098) 0.016
KDM5C (UniProt P41229) 0.036
ILK (UniProt Q13418) -0.024
HLTF (UniProt Q14527) -0.044
INTS7 (UniProt Q9NVH2) -0.058
ICAM2 (UniProt P13598) 0.016
HSP90AA4P (UniProt Q58FG1) 0
HMGB2 (UniProt P26583) 0.017
